# Assay results from the supplement of paper PMC8728848.
# Shown is part of a subset that was picked to be rich in the strongest signals.
# B1: Gal 8 (Homo sapiens), O00214 (protein)
# chain: MMLSLNNLQNIIYNPVIPFVGTIPDQLDPGTLIVIRGHVPSDADRFQVDLQNGSSMKPRADVAFHFNPRFKRAGCIVCNTLINEKWGREEITYDTPFKREKSFEIVIMVKDKFQVAVNGKHTLLYGHRIGPEKIDTLGIYGKVNIHSIGFSFSSDLQSTQASSLELTEISRENVPKSGTPQLPSNRGGDISKIAPRTVYTKSKDSTVNHTLTCTKIPPMNYVSKRLPFAARLNTPMGPGRTVVVKGEVNANAKSFNVDLLAGKSKDIALHLNPRLNIKAFVRNSFLQESWGEEERNITSFPFSPGMYFEMIIYCDVREFKVAVNGVHSLEYKHRFKELSSIDTLEINGDIHLLEVRSW
# B2: RNase 1 (Homo sapiens) (protein)
# chain: KESRAKKFQRQHMDSDSSPSSSSTYCNQMMRRRNMTQGRCKPVNTFVHEPLVDVQNVCFQEKVTCKNGQGNCYKSNSSMHITDCRLTNGSRYPNCAYRTSPKERHIIVACEGSPYVPVHFDASVEDST
# Key:
# Test in all cases: glycan array binding signal (z-score within array); higher = stronger binding
# Conditions in all cases: glycan notation: IUPAC condensed, linker removed
# [1] = target: Fuc(a1-2)Gal(b1-3)GalNAc(b1-3)Gal(a1-4)Gal(b1-4)Glc
# Summary of the method: (§1)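 The binding signal is a Z-score computed within each array. Data were drawn from 3228 arrays in the Consortium for Functional Glycomics database, restricted to those with a known protein sequence. Scores were averaged over arrays of the same protein sequence at different concentrations or buffers, and over linkers, and negative values can be taken as non-binding.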
# Fuc(a1-2)Gal(b1-4)Glc6S = target: Fuc(a1-2)Gal(b1-4)Glc6S
# Summary of the method: as §1
# [2] = target: Fuc(a1-2)Gal(b1-4)[Fuc(a1-3)]GlcNAc(b1-3)Gal(b1-4)[Fuc(a1-3)]GlcNAc(b1-3)Gal(b1-4)[Fuc(a1-3)]GlcNAc
# Summary of the method: as §1
# Fuc(a1-2)Gal6S(b1-4)Glc = target: Fuc(a1-2)Gal6S(b1-4)Glc
# Summary of the method: as §1
# [3] = target: Fuc(a1-2)[Gal(a1-3)]Gal(b1-3)GlcNAc
# Summary of the method: as §1
# [4] = target: Fuc(a1-2)[Gal(a1-3)]Gal(b1-4)Glc
# Summary of the method: as §1
# [5] = target: Fuc(a1-2)[Gal(a1-3)]Gal(b1-4)GlcNAc
# Summary of the method: as §1
# [6] = target: Fuc(a1-2)[GalNAc(a1-3)]Gal(b1-4)Glc
# Summary of the method: as §1
# [7] = target: Fuc(a1-2)[GalNAc(b1-3)]Gal
# Summary of the method: as §1
# [8] = target: Fuc(a1-3)[Gal(b1-4)]GlcNAc6S
# Summary of the method: as §1
# Gal(a1-3)Gal(b1-4)GlcNAc = target: Gal(a1-3)Gal(b1-4)GlcNAc
# Summary of the method: as §1
# Gal(b1-2)Gal = target: Gal(b1-2)Gal
# Summary of the method: as §1
# [9] = target: Gal(b1-3)GalNAc(b1-4)Gal(b1-4)Glc
# Summary of the method: as §1
# [10] = target: Gal(b1-3)[Fuc(a1-4)]GlcNAc
# Summary of the method: as §1
# [11] = target: Gal(b1-3)[Fuc(a1-4)]GlcNAc(b1-3)Gal(b1-4)GlcNAc
# Summary of the method: as §1
# [12] = target: Gal(b1-4)GlcNAc(b1-3)Gal(b1-4)Glc
# Summary of the method: as §1
# [13] = target: Gal3S(b1-3)[Fuc(a1-4)]GlcNAc
# Summary of the method: as §1
# Gal3S(b1-4)Glc = target: Gal3S(b1-4)Glc
# Summary of the method: as §1
# Gal4S(b1-4)GlcNAc = target: Gal4S(b1-4)GlcNAc
# Summary of the method: as §1
# [14] = target: GalNAc(b1-3)Gal(a1-4)Gal(b1-4)GlcNAc
# Summary of the method: as §1
# GlcA(b1-3)Gal = target: GlcA(b1-3)Gal
# Summary of the method: as §1
# GlcNAc(b1-3)Gal = target: GlcNAc(b1-3)Gal
# Summary of the method: as §1
# [15] = target: GlcNAc(b1-4)Gal(b1-4)GlcNAc
# Summary of the method: as §1
# GlcNAc(b1-4)GlcNAc = target: GlcNAc(b1-4)GlcNAc
# Summary of the method: as §1
# [16] = target: Neu5Ac(a2-3)Gal(b1-3)GlcNAc(b1-3)Gal(b1-3)GlcNAc
# Summary of the method: as §1
# [17] = target: Neu5Ac(a2-3)Gal(b1-4)GlcNAc(b1-6)[Gal(b1-3)]GalNAc
# Summary of the method: as §1
# [18] = target: Neu5Ac(a2-6)Gal(b1-4)GlcNAc(b1-2)Man(a1-3)[GlcNAc(b1-2)Man(a1-6)]Man(b1-4)GlcNAc(b1-4)GlcNAc
# Summary of the method: as §1
# [19] = target: Neu5Ac(a2-6)Gal(b1-4)GlcNAc(b1-2)Man(a1-6)[GlcNAc(b1-2)Man(a1-3)]Man(b1-4)GlcNAc(b1-4)GlcNAc
# Summary of the method: as §1
# [20] = target: Neu5Ac(a2-6)Gal(b1-4)GlcNAc(b1-3)Gal(b1-4)[Fuc(a1-3)]GlcNAc(b1-3)Gal(b1-4)[Fuc(a1-3)]GlcNAc
# Summary of the method: as §1
# [21] = target: Neu5Gc(b2-6)Gal(b1-4)GlcNAc
# Summary of the method: as §1
# [22] = target: Fuc(a1-2)Gal(b1-3)[Fuc(a1-4)]GlcNAc
# Summary of the method: as §1
# Fuc(a1-2)[Gal(a1-3)]Gal = target: Fuc(a1-2)[Gal(a1-3)]Gal
# Summary of the method: as §1
# [23] = target: Fuc(a1-3)[Gal3S(b1-4)]GlcNAc
# Summary of the method: as §1
# Gal(a1-4)Gal(b1-4)Gal = target: Gal(a1-4)Gal(b1-4)Gal
# Summary of the method: as §1
# Gal(a1-4)Gal(b1-4)GalNAc = target: Gal(a1-4)Gal(b1-4)GalNAc
# Summary of the method: as §1
# Gal(a1-4)GlcNAc = target: Gal(a1-4)GlcNAc
# Summary of the method: as §1
# [24] = target: Gal(b1-3)GalNAc(b1-3)Gal(b1-4)Glc
# Summary of the method: as §1
# [25] = target: Gal(b1-4)GalNAc(b1-3)[Fuc(a1-2)]Gal(b1-4)GlcNAc
# Summary of the method: as §1
# [26] = target: GlcNAc(b1-3)[GlcNAc(b1-4)][GlcNAc(b1-6)]GlcNAc
# Summary of the method: as §1
# [27] = target: GlcNAc(b1-3)[GlcNAc(b1-6)]GlcNAc
# Summary of the method: as §1
# [28] = target: GlcNAc(b1-4)GlcNAc(b1-4)GlcNAc(b1-4)GlcNAc(b1-4)GlcNAc
# Summary of the method: as §1
# [29] = target: Man(a1-2)Man(a1-2)Man(a1-3)[Man(a1-2)Man(a1-6)[Man(a1-3)]Man(a1-6)]Man(b1-4)GlcNAc(b1-4)GlcNAc
# Summary of the method: as §1
# Man(a1-3)[Man(a1-6)]Man = target: Man(a1-3)[Man(a1-6)]Man
# Summary of the method: as §1
# [30] = target: Neu5Ac(a2-3)Gal(b1-3)GlcNAc6S
# Summary of the method: as §1
# [31] = target: Neu5Ac(a2-8)Neu5Ac(a2-8)Neu5Ac(a2-3)[GalNAc(b1-4)]Gal(b1-4)Glc
# Summary of the method: as §1
binder,measurement,setting,value
B1,glycan array binding signal (z-score),[1],-0.141
same,glycan array binding signal (z-score),Fuc(a1-2)Gal(b1-4)Glc6S,0.286
same,glycan array binding signal (z-score),[2],-0.386
same,glycan array binding signal (z-score),Fuc(a1-2)Gal6S(b1-4)Glc,-0.427
same,glycan array binding signal (z-score),[3],3.58
same,glycan array binding signal (z-score),[4],5.02
same,glycan array binding signal (z-score),[5],4.8
same,glycan array binding signal (z-score),[6],4.22
same,glycan array binding signal (z-score),[7],0.118
same,glycan array binding signal (z-score),[8],-0.432
same,glycan array binding signal (z-score),Gal(a1-3)Gal(b1-4)GlcNAc,0.236
same,glycan array binding signal (z-score),Gal(b1-2)Gal,-0.401
same,glycan array binding signal (z-score),[9],0.32
same,glycan array binding signal (z-score),[10],-0.413
same,glycan array binding signal (z-score),[11],0.294
same,glycan array binding signal (z-score),[12],2.43
same,glycan array binding signal (z-score),[13],-0.42
same,glycan array binding signal (z-score),Gal3S(b1-4)Glc,0.286
same,glycan array binding signal (z-score),Gal4S(b1-4)GlcNAc,-0.395
same,glycan array binding signal (z-score),[14],0.145
same,glycan array binding signal (z-score),GlcA(b1-3)Gal,-0.451
same,glycan array binding signal (z-score),GlcNAc(b1-3)Gal,-0.434
same,glycan array binding signal (z-score),[15],-0.425
same,glycan array binding signal (z-score),GlcNAc(b1-4)GlcNAc,-0.449
same,glycan array binding signal (z-score),[16],0.949
same,glycan array binding signal (z-score),[17],0.196
same,glycan array binding signal (z-score),[18],-0.45
same,glycan array binding signal (z-score),[19],-0.442
same,glycan array binding signal (z-score),[20],-0.365
same,glycan array binding signal (z-score),[21],-0.452
B2,glycan array binding signal (z-score),[1],1.93
same,glycan array binding signal (z-score),[22],-0.174
same,glycan array binding signal (z-score),Fuc(a1-2)[Gal(a1-3)]Gal,-0.14
same,glycan array binding signal (z-score),[23],-0.168
same,glycan array binding signal (z-score),Gal(a1-4)Gal(b1-4)Gal,7.93
same,glycan array binding signal (z-score),Gal(a1-4)Gal(b1-4)GalNAc,8.87
same,glycan array binding signal (z-score),Gal(a1-4)GlcNAc,-0.225
same,glycan array binding signal (z-score),[24],0.641
same,glycan array binding signal (z-score),[25],-0.218
same,glycan array binding signal (z-score),[14],0.455
same,glycan array binding signal (z-score),[26],-0.069
same,glycan array binding signal (z-score),[27],-0.116
same,glycan array binding signal (z-score),[28],-0.028
same,glycan array binding signal (z-score),[29],-0.153
same,glycan array binding signal (z-score),Man(a1-3)[Man(a1-6)]Man,-0.147
same,glycan array binding signal (z-score),[30],-0.204
same,glycan array binding signal (z-score),[31],-0.187
